Whole data set: some 33,000 sequences, median “E-score (-0.5 to 0.5)” near -0.053, cut for the highest 2% near 0.37. The sample as a whole holds a higher share of the highest values than the screen did.
Target: Hap1 (UniProt P0CE41)
Test: PBM E-score (8-mer binding enrichment) (E-score (-0.5 to 0.5)); higher = stronger / more preferred TF binding
Details: protein concentration: 200 nM; construct: GST-DNA-binding domain
In short: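 The E-score, a modified Wilcoxon-Mann-Whitney statistic, was computed by the Universal PBM Analysis Suite for every ungapped eight-base word pooled with its reverse complement. Scans behind it were normalised with masliner after bound GST-tagged yeast transcription factors were detected with fluorescent anti-GST. The proteins, at about 100-200 nM, had been applied to universal all-10-mer Agilent arrays made double-stranded by primer extension.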

Sequence of UniProt P0CE41 (P0CE41 whole entry): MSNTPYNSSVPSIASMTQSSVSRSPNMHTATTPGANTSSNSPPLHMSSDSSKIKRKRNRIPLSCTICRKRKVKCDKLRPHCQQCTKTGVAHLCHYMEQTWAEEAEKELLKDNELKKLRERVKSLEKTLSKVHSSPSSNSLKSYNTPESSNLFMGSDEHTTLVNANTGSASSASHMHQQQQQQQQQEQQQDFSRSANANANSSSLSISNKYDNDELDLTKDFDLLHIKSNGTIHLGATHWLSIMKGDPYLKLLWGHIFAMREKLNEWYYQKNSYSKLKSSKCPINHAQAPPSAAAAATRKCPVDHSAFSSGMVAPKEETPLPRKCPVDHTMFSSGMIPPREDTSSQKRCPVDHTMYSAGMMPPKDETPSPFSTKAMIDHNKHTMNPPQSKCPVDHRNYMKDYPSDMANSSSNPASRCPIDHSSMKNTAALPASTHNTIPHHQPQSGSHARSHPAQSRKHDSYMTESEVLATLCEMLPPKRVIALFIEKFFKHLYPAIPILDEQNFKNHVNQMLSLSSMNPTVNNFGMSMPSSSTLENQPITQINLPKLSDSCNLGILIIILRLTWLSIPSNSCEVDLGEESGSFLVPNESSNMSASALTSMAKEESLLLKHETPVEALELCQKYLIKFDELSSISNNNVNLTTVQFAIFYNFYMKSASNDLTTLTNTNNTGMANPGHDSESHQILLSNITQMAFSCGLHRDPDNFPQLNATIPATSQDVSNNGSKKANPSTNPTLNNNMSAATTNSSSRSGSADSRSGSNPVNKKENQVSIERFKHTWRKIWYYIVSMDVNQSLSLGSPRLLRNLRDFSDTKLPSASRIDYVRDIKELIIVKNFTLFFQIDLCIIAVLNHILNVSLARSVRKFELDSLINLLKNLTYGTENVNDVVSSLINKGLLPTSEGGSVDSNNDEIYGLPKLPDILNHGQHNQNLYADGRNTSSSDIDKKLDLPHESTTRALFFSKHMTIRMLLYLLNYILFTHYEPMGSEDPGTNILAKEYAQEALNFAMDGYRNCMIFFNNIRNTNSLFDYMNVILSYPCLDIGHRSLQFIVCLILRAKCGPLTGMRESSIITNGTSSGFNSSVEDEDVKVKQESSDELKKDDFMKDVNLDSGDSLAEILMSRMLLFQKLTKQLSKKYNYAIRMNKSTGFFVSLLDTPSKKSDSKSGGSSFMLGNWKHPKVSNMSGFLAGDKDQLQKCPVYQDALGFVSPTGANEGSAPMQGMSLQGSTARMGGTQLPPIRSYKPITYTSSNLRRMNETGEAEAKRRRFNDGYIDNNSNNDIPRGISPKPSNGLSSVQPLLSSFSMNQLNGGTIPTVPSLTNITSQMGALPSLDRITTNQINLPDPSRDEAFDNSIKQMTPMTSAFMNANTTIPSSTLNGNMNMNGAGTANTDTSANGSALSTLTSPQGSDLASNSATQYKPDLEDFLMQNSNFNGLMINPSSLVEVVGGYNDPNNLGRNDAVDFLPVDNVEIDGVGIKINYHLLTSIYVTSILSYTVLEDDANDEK

Sequence | PBM E-score
CTCCGGAC | 0.454
AACCGGAG | 0.425
CCTCCGTC | 0.113
ACGGAACG | 0.195
GGATAAAA | 0.261
TTACGGAA | 0.317
AATTCGGA | 0.414
CCCCTGTA | -0.154
AAATCGGA | 0.344
TGCAGACA | -0.233
CGGCCTTC | 0.301
CTCCCGGC | 0.33
CACCGATA | 0.375
ACCCGCCA | -0.0193
CATCCGGG | 0.278
GCGGACCA | 0.31
ACCGGCGT | 0.282
CGCCGTAA | 0.283
AGGTTCAA | -0.0501
CCGGACAG | 0.382
CCGGAAAG | 0.307
AACGGAGT | 0.373
GACCGAGC | 0.375
CCTCCTCG | -0.147
TATCAGCA | 0.0209

Sequence | PBM E-score
CGGATGTA | 0.427
CCCGGGTC | 0.386
AATGCCGA | 0.405
ATCCGTAC | 0.147
ATTCGTAC | 0.00708
AACCAACG | -0.104
CCCGAGCG | 0.354
GGGGTTTA | 0.266
CGAGAAAC | 0.187
CGCGGAGA | 0.397
CCGGACTC | 0.361
AGATAAGC | -0.0608
AATATATC | 0.26
AGGACAAA | -0.016
AAACACCT | -0.0632
GCTCCGAA | 0.367
ACCGGAGC | 0.409
CGGATACC | 0.218
AGGACGAC | -0.143
ATTTACCG | 0.376
AGGCGGTA | -0.131
ACATCTCT | -0.0976
GACGCACC | -0.118
CTCTGGCA | -0.217
CGCCCGTA | 0.142

Sequence | PBM E-score
CTCCGTTA | 0.367
GAACGGAA | 0.282
ACCGGCGG | 0.418
CACGTCAC | -0.125
TGCGAGAA | -0.143
AGGACACA | -0.0409
GGCCGACA | 0.383
ACGAGATC | -0.15
ATGTACTA | -0.14
ATACGTGC | 0.0178
AATCGCCG | 0.395
CATCCGTA | 0.2
CAGCCGGC | 0.331
AAACTCCA | -0.0578
CTCCTAAC | -0.191
AATCCGCT | 0.243
CGCCGGAC | 0.409
AACAAAGC | -0.0164
ACGATTGG | -0.123
AACTCGGA | 0.345
GACGGACC | 0.285
CGCCCGGA | 0.4
CAGTTCGA | -0.156
CAGGTTTA | -0.0176
CTTCGGAC | 0.406

Sequence | PBM E-score
TAATCGGA | 0.317
CGGACCCA | 0.346
CAGATTAG | -0.167
AGTTTCCG | 0.39
GCTGCTCA | -0.241
CGCAGCAA | -0.197
TCACGCGA | -0.0375
CGACCGGA | 0.412
GGGGCGCA | -0.255
AATCCTAC | -0.124
ATCTGCAA | -0.287
CCGTTATC | 0.385
CCGCCCGG | 0.411
AATTCCCT | -0.106
AACGCCGC | 0.355
GGGTTTTA | 0.288
CTGACCGA | 0.258
ACGATACG | -0.263
AGCGGACC | 0.257
AACGTCCC | -0.179
CACCGATC | 0.22
GACCCGTC | 0.0739
CGGAGTAC | 0.254
GTCCCGGA | 0.343
AAGAAAGC | -0.113

Sequence | PBM E-score
CCCAGGCG | -0.125
AATGGGGC | -0.188
GAGCGTTA | -0.121
ATCTCCGA | 0.486
GAAAGAGC | -0.138
AGAGGGCA | -0.162
CTAACTCA | -0.177
ACTCGGCG | 0.259
GCCGCACA | -0.0419
GGTGATAA | 0.378
CCCACCGA | 0.0319
CGGATACA | 0.385
GGCGCCGA | 0.313
CCCCGATC | 0.35
CGCTCGTA | 0.0559
GCTCGAGC | 0.0114
AAAGACAC | -0.0224
ACGAAATC | 0.0404
CGGGGTTC | 0.211
CAGGACGC | -0.246
ACGGAATC | 0.28
AAATAACC | 0.0225
ATCCCCGA | 0.44
CCAGACGA | -0.0873
GTCGGAGA | 0.355

Sequence | PBM E-score
ATATCGTG | -0.0299
ATACCGAT | 0.288
AAGAAACA | 0.00593
CAACAGCG | -0.0733
ACATGGAC | -0.143
GGTTCCGA | 0.279
ATTATCGC | 0.132
CTCACCTA | -0.159
AATATCGG | 0.443
ACGGCCCT | -0.0855
ATCGGAAT | 0.363
CCGGTACG | 0.342
CCGGGTTC | 0.296
GGGACTTA | 0.0397
CGGCGCTC | 0.23
CGGTTTCA | 0.263
CACGTCGA | -0.183
CGTCCGTC | 0.234
GTCTCCGA | 0.332
CGGGCCGA | 0.379
CCCGTTAA | 0.297
CCTTGAAC | -0.1
CGTCCGGC | 0.41
CAGTAAAC | 0.00777
CGGACCAG | 0.304

Sequence | PBM E-score
AACACCAA | -0.314
CATCTCCC | 0.104
ATTCGGCG | 0.278
CATCTCCA | -0.0795
CGGCCGTA | 0.417
ACGGGTTA | 0.0135
ACTTTATG | -0.17
ATACCCTG | -0.0146
GAGGGGAA | 0.148
CCCGAAAC | 0.208
CTGTCCGA | 0.317
CACCGAAG | 0.245
TACGGTGA | 0.0448
CCGACGAG | 0.259
CTAGCCGA | 0.25
ACCGATTA | 0.335
CGTTTGAA | -0.061
AATAGTAT | 0.103
ATATCCAG | 0.0668
GACGGAAC | 0.174
ACCGAACA | 0.265
CCCCGGAA | 0.272
ATACCGGC | 0.398
ATTCTCCA | -0.157
GTCCTTCA | -0.162

Sequence | PBM E-score
CCCGAGAA | 0.351
TAAGAATA | -0.141
ATCAACAC | -0.154
CGTTTTAA | -0.0609
CGGACCGC | 0.367
GCGGACGC | 0.0721
CACTCCGG | 0.302
CACTGGAA | -0.275
TATCCGAA | 0.364
ATAAGAAG | 0.0696
CGACCTTC | 0.0839
GTCACCGA | 0.142
AAAGAATT | -0.0164
AATTGCAC | -0.191
AGATTCTG | -0.14
CCCTCCGG | 0.331
ATCATTCG | 0.0233
GCCTTAGA | -0.04
CGCCGAGC | 0.364
ATCCGGAA | 0.396
TATCTCAA | -0.0851
ATCGGCGC | 0.343
ACCTGAAT | -0.104
CGCCCGGC | 0.335
CAGTGTTC | -0.0181

Sequence | PBM E-score
GGATCGAA | 0.168
GCCGGCCA | 0.284
ACAATGAA | -0.165
CCGGATAA | 0.435
TCCCGGAA | 0.397
AAATCGGT | 0.246
CGACTGTA | -0.166
CTCTACAG | -0.311
ATCTCGGA | 0.385
CGCGCGAC | 0.2
AGTTATGG | -0.0493
AAAATTAT | 0.122
ACTCGGCC | 0.361
CCTGTGGA | -0.336
CGGTCCTA | 0.33
AACAGCTT | -0.106
AAATTGAG | -0.0939
AGACCGAG | 0.373
ACCGGACC | 0.397
ATAACGGC | 0.355
CGCCGATA | 0.426
ACGGGGAC | 0.159
CCCGGTAA | 0.387
GCGATACA | 0.0344
CTATCGTC | -0.0802

Sequence | PBM E-score
AGCCCGAG | 0.208
ACGCACCG | 0.00605
ATTGTCCG | 0.396
GCCGGGAA | 0.326
ATTTCCGC | 0.399
ACGGCCGT | 0.373
CATCGGAG | 0.292
GAGTGTCA | -0.145
CGTGGTCC | -0.0363
GAAATCGC | 0.196
CGCCGGTA | 0.345
TAGCACTA | -0.326
CCGACGGA | 0.386
AATACGCG | 0.0739
CAACTCCC | 0.0886
ACTCCCGG | 0.378
CGGATAAA | 0.381
CATGAGGA | -0.0511
AGGCGCCC | -0.0775
CGACGGAG | 0.287
ATCCCGGG | 0.376
ACACCGGT | 0.359
AAATTCCC | 0.145
GGCCAGCA | -0.0771
ACGGACTA | 0.237

Sequence | PBM E-score
CTACGGAA | 0.17
CACGCCGA | 0.169
ACCCGGCC | 0.305
CAATCCCG | 0.272
GAACCGGA | 0.382
CCAGTGCG | 0.0478
GGTACCAA | 0.0294
CGGTCTTA | 0.404
CTATCGTA | -0.17
ACTATCGA | -0.0147
CCCTCGGA | 0.373
CCGGTTAC | 0.279
CTGACTTC | -0.0182
GCTCTTCC | 0.0685
AGGAGATA | 0.253
ACATCCGT | 0.213
AGCCCGCC | 0.184
GTCACGGA | 0.371
GTCCGGAA | 0.416
GATATATA | 0.198
CGGAGTTC | 0.394
ATCCCAAG | -0.0728
ACCCTGTA | -0.0405
CGGGTGGC | 0.152
ACTTCGGC | 0.377

Sequence | PBM E-score
ACGGACAT | 0.421
CTTCGACA | -0.309
ACACACCC | 0.117
GATGCGAA | -0.0227
AATGCCGG | 0.384
AGTGAAAA | 0.0463
CGCTGGGA | 0.0217
ATCTCTTC | -0.0222
CTGCCGGC | 0.322
AAATCCAC | 0.0573
ATACCTTA | -0.0965
CCGGCCCG | 0.434
GATCGGAA | 0.325
TCACGGAA | 0.329
ACGGCCGG | 0.392
ATGAGTCC | 0.0718
CGACCACG | 0.0929
ATACGGAT | 0.204
CAACCCAC | -0.131
ATCGGGCC | 0.324
AACGGAGC | 0.241
AAACTGCC | -0.0803
GATAGTGC | -0.0408
GCAGTAGA | -0.3
ATGAAGCG | -0.208

Sequence | PBM E-score
GGGCGATA | 0.179
ATTATCGA | -0.0673
ACCGGCCA | 0.284
CTCCGGGA | 0.392
ATCTAAAA | -0.105
GGAATTAC | 0.375
ATCCGGAG | 0.424
CTCCGACA | 0.291
CACTCGGC | 0.374
CGTGATAA | -0.0733
AAGCAATA | -0.0998
ACCGAGAA | 0.271
GGGGAATA | 0.107
CGGGGACG | 0.163
CAGATATC | 0.199
GCTTCATA | -0.0731
CGATCTGC | 0.156
CCATCGGC | 0.174
ACGGAGAA | 0.27
CGGACCCG | 0.387
CCTCGGCA | 0.294
CGCAGGAG | -0.0823
ACCGGAGT | 0.4
GGTCCAAA | 0.0135
TCGGATAA | 0.374

Sequence | PBM E-score
AGTGAGTC | -0.18
CCGACCGC | 0.181
CCTTGTCA | -0.311
CGGCGGAG | 0.387
ACCGATAT | 0.43
ACTCCGTA | 0.244
ATACCGTG | 0.0634
ACATCCGC | 0.347
GCGATACC | 0.192
ATGAAGAA | -0.136
CTGTGTCC | -0.0361
GGAGAGAC | 0.101
TCGAAAAA | 0.0162
ATTCCGGG | 0.374
ATCGGTCA | 0.318
GAAGCATC | -0.0716
CGTCGGAA | 0.306
CGGAAACA | 0.384
AAGTTAGG | -0.0844
ATGCCGGG | 0.217
GCAGGCTA | -0.169

— the supplement of paper PMC3334620
